EWS-Fli block = blocks EWS/Fli oncoprotein-driven transcription. A673 NR0B1-luciferase reporter, viability-normalised. inhibition, % at 12.6 µM. 0.67% of 350,000 active. AID 651661;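 active = mean inhibition of at least 50% after viability correction, with every replicate also passing that limit; inconclusive = mean reaches 50% but only one of two replicates passes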;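 note: firefly luciferase signal divided by Alamar Blue viability fluorescence both relative to DMSO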
LGR2 inh = blocks bursicon-induced cAMP signaling via Drosophila LGR2. AID 720647. inhibition, % at 9.99 µM. 0.35% of 380,000 active. HEK293 LGR2, CRE-luciferase, bursicon-stimulated, 4 h;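 active = drop in luminescence signal, shown as inhibition above about 50% in the replicate tests, limit read from the data, passing the limit was not always enough; inconclusive = probably only some replicates passing the limit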;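 note: agonist challenge used bursicon conditioned medium at about half maximal strength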
TWEAK Fn14 block = TWEAK-Fn14 signaling inhibition; TWEAK-stimulated Fn14 reporter cells, luciferase luminescence, 8 h; inhibition, % at 10 µM; 2% of 360,000 active; in the data active = inhibition above about 50%
EBV LMP1 NFkB = Epstein-Barr LMP1 NF-kappaB reporter inhibition; LMP1-induced NF-kappaB luciferase reporter cells, luminescence; inhibition, % at 12.5 µM; 0.69% of 350,000 active; AID 504558; in the data active = inhibition above about 41%; inconclusive = no clear call, values can overlap the other calls;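 note: 0% = neutral control wells and 100% = reference inhibitor control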
TROY signal inh = inhibitors of TROY-dependent NF-kB signaling. Q293 LMP1-TROYcd NF-kB luciferase reporter, 4 h. inhibition, % at 10 µM. 0.98% of 360,000 active. AID 1347056;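 active = compounds whose plate-normalised and pattern-corrected inhibition of the luciferase reporter signal at the single screening dose is 50% or more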
The depositor's hits bear a star. Sampled rows, rich in hits. Any-hit rate of the full collection: about 2.5%.

What do the screens show for `COc1cc(O)c(CC=C(C)C)c(O)c1C(=O)CCc1ccc(O)cc1`?
EWS-Fli block: 5; LGR2 inh: -11; TWEAK Fn14 block: 81*; EBV LMP1 NFkB: -42; TROY signal inh: 71*

How did COc1ccc(S(=O)(=O)N(C)C[C@@H]2Oc3ccc(NS(=O)(=O)c4ccccc4)cc3CC(=O)N([C@H](C)CO)C[C@@H]2C)cc1 do in these assays?
EWS-Fli block: 2; LGR2 inh: -8

What do the screens show for `COc1ccc(CC(=O)NCc2ccc(-n3cccc3)cc2)cc1OC`?
EWS-Fli block: 60*; LGR2 inh: 7; TWEAK Fn14 block: 17; EBV LMP1 NFkB: 31; TROY signal inh: 23

How did COc1ccc(-c2csc3ncn(Cc4ccccc4)c(=O)c23)cc1 do in these assays?
EWS-Fli block: 15; LGR2 inh: -22; TWEAK Fn14 block: 91*; EBV LMP1 NFkB: 2; TROY signal inh: -7

Results for CC=Cc1ccc2n(c1=O)C[C@@H]1[C@@H](CO)[C@H](C(=O)NCc3ccccc3)N(S(C)(=O)=O)[C@H]21 (mixture of isomers) ?
EWS-Fli block: 2; LGR2 inh: -13

Results for CCC(=O)NC(=S)Nc1cccc(NC(=O)c2ccc(Cl)cc2Cl)c1 ?
TWEAK Fn14 block: 4; EBV LMP1 NFkB: 5; TROY signal inh: -12

Results for COc1ccc(C(=O)CC(=O)C(=O)Nc2ccc(C)cc2Cl)cc1 ?
EWS-Fli block: 29; LGR2 inh: -8; TWEAK Fn14 block: 52*; EBV LMP1 NFkB: 7; TROY signal inh: -14

What do the screens show for `Cc1nn(-c2ccccc2Cl)c(Cl)c1/C=N/Nc1nc2ccccc2s1`?
LGR2 inh: 72*; TWEAK Fn14 block: 108*; EBV LMP1 NFkB: 56*; TROY signal inh: 95*

How did O=C(C[C@@H]1CC[C@@H]2[C@H](COC[C@H](O)CN2S(=O)(=O)c2ccccc2)O1)NCCN1CCCCC1 do in these assays?
EWS-Fli block: 1; LGR2 inh: -16

What do the screens show for `COC1=CC(=O)C=C(OC)C1=O`?
EWS-Fli block: 63*; LGR2 inh: -3; TWEAK Fn14 block: 28; EBV LMP1 NFkB: 83*; TROY signal inh: -14

How did CC(=NNC(=S)N1CC2CCC(CC2)C1)c1cccc(C)n1 do in these assays?
EWS-Fli block: -21; LGR2 inh: -39; TWEAK Fn14 block: 2; EBV LMP1 NFkB: 79*; TROY signal inh: -1

Results for COc1ccc(-c2ccc3c(c2)[C@H]2[C@H](CCN2S(=O)(=O)c2ccc(F)cc2)[C@H](CO)N3C)cc1 ?
EWS-Fli block: 5; LGR2 inh: 16

How did CNC[C@H]1Oc2ccc(NC(=O)Nc3ccc4c(c3)OCO4)cc2CC(=O)N([C@@H](C)CO)C[C@H]1C do in these assays?
EWS-Fli block: 7; LGR2 inh: 7

What do the screens show for `CC(C)C(=O)N1CCN(c2ccc(NC(=O)COc3ccccc3[N+](=O)[O-])cc2)CC1`?
EWS-Fli block: -2; LGR2 inh: 63*; TWEAK Fn14 block: 75*; EBV LMP1 NFkB: 12; TROY signal inh: 49

What do the screens show for `CCCC#Cc1cnc2c(c1)C(=O)N([C@H](C)CO)C[C@H](C)[C@H](CN(C)C(=O)c1ccc(F)cc1)O2`?
EWS-Fli block: 14; LGR2 inh: 1

How did Cc1ccc(N(CC(=O)NCCc2ccc(F)cc2)S(=O)(=O)c2ccc(Cl)c([N+](=O)[O-])c2)c(C)c1 do in these assays?
EWS-Fli block: 5; LGR2 inh: 18; TWEAK Fn14 block: 53*; EBV LMP1 NFkB: 3; TROY signal inh: 22

Results for CN(C)S(=O)(=O)Oc1cccc(C(=O)Nc2ccc(Cl)c(Cl)c2)c1 ?
TWEAK Fn14 block: 80*; EBV LMP1 NFkB: -19; TROY signal inh: 47

How did Cc1ccc2nc(N/N=C\c3ccc([N+](=O)[O-])o3)nc(-c3ccccc3)c2c1 do in these assays?
TWEAK Fn14 block: 67*; EBV LMP1 NFkB: 13; TROY signal inh: -5

How did Cc1cc2nc(-c3ccc[nH]c3=O)n(Cc3ccc(F)cc3)c2cc1C do in these assays?
EWS-Fli block: -17; LGR2 inh: -6; TWEAK Fn14 block: -9; EBV LMP1 NFkB: -7; TROY signal inh: -32

What do the screens show for `Cc1ccc(NC(=O)N2CCc3ccccc32)cc1C`?
EWS-Fli block: -7; LGR2 inh: -45; TWEAK Fn14 block: 18; EBV LMP1 NFkB: -24; TROY signal inh: -21

Results for Cc1c(C=O)c2ccccn2c1C(=O)c1ccccc1Cl ?
EWS-Fli block: -17; LGR2 inh: 2; TWEAK Fn14 block: 0; EBV LMP1 NFkB: 53*; TROY signal inh: 2

What do the screens show for `O=C(NCC[C@@H]1CC[C@H](NC(=O)C2CCCC2)[C@@H](CO)O1)c1cc(Cl)cc(Cl)c1`?
EWS-Fli block: 14; LGR2 inh: 11

Results for O=c1c2sc(-c3ccccc3)cc2nc2n1CCC2 ?
TWEAK Fn14 block: 74*; EBV LMP1 NFkB: 24; TROY signal inh: 22

How did Clc1ccc(-c2csc(NNC3=NCCCCC3)n2)cc1 do in these assays?
TWEAK Fn14 block: -7; EBV LMP1 NFkB: -4; TROY signal inh: -21

Results for CN1CCN(C(=O)C[C@H]2CC[C@H]3[C@@H](COC[C@@H](O)CN3Cc3ccc(Oc4ccccc4)cc3)O2)CC1 ?
EWS-Fli block: 37; LGR2 inh: 24

How did O=C(O)CCCc1c(-[n+]2ccccc2)[nH]c2ccccc12 do in these assays?
EWS-Fli block: 0; LGR2 inh: 7; TWEAK Fn14 block: -1; EBV LMP1 NFkB: 5; TROY signal inh: 9

Results for O=C(Cn1ccccc1=S)c1ccc(Cl)c(Cl)c1 ?
EWS-Fli block: 7; LGR2 inh: 5; TWEAK Fn14 block: 8; TROY signal inh: 17

Results for CCN(CC)S(=O)(=O)c1ccc(C)c(NC(=O)CN(C)C)c1 ?
EWS-Fli block: 0; LGR2 inh: -10; TWEAK Fn14 block: 16; EBV LMP1 NFkB: 0; TROY signal inh: 53*

What do the screens show for `COc1cc(/C=C2\N=C(c3ccccc3)NNC2=O)cc(OC)c1OC`?
EWS-Fli block: 56*; LGR2 inh: 10; TWEAK Fn14 block: -11; EBV LMP1 NFkB: -1; TROY signal inh: 19

Results for CC(C)c1ccc(NC(=S)NCc2cccs2)cc1 ?
TWEAK Fn14 block: -3; EBV LMP1 NFkB: -40; TROY signal inh: -5

How did CNC[C@@H]1Oc2cc(C#CC3CCCCC3)ccc2S(=O)(=O)N([C@@H](C)CO)C[C@@H]1C do in these assays?
EWS-Fli block: 56*; LGR2 inh: 34

How did O=C(CSc1nc2ccc([N+](=O)[O-])cc2[nH]1)NC1CCCCCC1 do in these assays?
LGR2 inh: -5; TWEAK Fn14 block: 61*; EBV LMP1 NFkB: -5; TROY signal inh: 49

Results for CCN(CC)C(=O)C1=C(C)N(CCCN2CCCC2=O)C(=O)C(CC(=O)NC2CC2)C1 (stereo not given) ?
EWS-Fli block: -5; LGR2 inh: 10; TWEAK Fn14 block: -10; EBV LMP1 NFkB: -4; TROY signal inh: -6

Results for CC1=C(C(=O)N(C(C)C)C(C)C)CC(CC(=O)NC2CC2)C(=O)N1CCCN1CCCC1=O (stereo not given) ?
EWS-Fli block: 6; LGR2 inh: 7; TWEAK Fn14 block: 11; TROY signal inh: 75*

Results for Cc1ccc(NC2=C(Cl)C(=O)OC2OC(=O)c2ccco2)c(C)c1 (stereo not given) ?
TWEAK Fn14 block: 13; EBV LMP1 NFkB: -16; TROY signal inh: -2

Screening results: PubChem, several laboratories
